# Experimental data published in article PMC4336329 (PLoS ONE, 2015).
# In all, about 310,000 compounds went through this assay and about 14,000 (4.5%) showed an effect of 50% or more. Effects have a minus sign here. The list comes from a sample in which strong results are over-represented; it also holds similar structures and randomly drawn compounds.
# Molecular target: human ether-à-go-go-related gene (hERG) potassium channel (human, UniProt Q12809)
# Assay: primary screen, population patch clamp on CHO cells stably expressing hERG; higher = less effect of the substance
# 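Further: peak tail current of the secondary pulse compared with the same well before compound.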
# human ether-à-go-go-related gene (hERG) potassium channel, sequence (Q12809 whole entry, looked up): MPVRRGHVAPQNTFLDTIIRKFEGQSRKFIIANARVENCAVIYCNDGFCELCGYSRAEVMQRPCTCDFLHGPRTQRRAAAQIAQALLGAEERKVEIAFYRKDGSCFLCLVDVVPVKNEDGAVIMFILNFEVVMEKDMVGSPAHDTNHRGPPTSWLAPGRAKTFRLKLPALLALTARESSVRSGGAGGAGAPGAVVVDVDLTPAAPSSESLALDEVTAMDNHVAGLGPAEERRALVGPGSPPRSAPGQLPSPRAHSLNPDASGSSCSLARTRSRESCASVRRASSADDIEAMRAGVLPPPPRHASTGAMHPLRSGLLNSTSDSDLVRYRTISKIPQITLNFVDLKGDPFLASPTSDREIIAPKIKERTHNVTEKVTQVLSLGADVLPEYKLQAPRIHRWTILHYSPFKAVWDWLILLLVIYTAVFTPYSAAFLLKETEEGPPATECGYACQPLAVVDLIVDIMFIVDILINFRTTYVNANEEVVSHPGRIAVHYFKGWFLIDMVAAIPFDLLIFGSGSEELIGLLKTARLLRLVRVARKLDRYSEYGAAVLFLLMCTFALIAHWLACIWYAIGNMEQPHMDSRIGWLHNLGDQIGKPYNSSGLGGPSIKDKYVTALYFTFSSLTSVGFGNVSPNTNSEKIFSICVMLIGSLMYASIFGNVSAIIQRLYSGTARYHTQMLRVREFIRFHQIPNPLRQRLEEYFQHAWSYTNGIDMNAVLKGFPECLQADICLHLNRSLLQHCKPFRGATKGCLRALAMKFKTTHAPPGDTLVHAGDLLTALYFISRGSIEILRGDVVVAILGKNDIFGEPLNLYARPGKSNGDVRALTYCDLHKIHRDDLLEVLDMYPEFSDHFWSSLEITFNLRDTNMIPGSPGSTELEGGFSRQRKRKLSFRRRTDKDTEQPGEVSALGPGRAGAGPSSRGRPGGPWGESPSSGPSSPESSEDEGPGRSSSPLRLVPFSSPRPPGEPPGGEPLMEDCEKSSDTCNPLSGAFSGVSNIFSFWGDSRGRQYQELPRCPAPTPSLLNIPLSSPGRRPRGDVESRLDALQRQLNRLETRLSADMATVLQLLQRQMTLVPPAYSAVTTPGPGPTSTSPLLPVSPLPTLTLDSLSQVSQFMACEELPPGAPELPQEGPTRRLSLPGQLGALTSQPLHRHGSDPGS
row,Structure (SMILES),"hERG current change (%, negative = inhibition) at 10uM [%]"
1,Cc1cccc(NC(=O)CSCC(=O)N=c2sccn2C)c1,-20.2
2,CCN(CC(=O)Nc1cc(Cl)ccc1-n1cncn1)Cc1nc2ccccc2c(=O)[nH]1,-60.3
3,CCCC[N+]12CCC(CC1)C(C(O)(c1ccccc1)c1ccccc1)C2.[Br-] (stereo not shown),5.84
4,Cc1ccc2c(c1)C1CN(C)CCC1N2C(=O)CCCN1C(=O)c2cccc3cccc(c23)C1=O (stereo not shown),-57.4
5,Cc1ccc(S(=O)(=O)c2nc(Nc3nccs3)sc2Cl)cc1,11.6
6,CCOC(=O)c1cc(-c2ccc3c(c2)OCCO3)nc2c1c(C)nn2CCC#N,3.85
7,Cn1c(=O)c2c(ncn2CC(=O)OCC(=O)Nc2sccc2C(N)=O)n(C)c1=O,-10.1
8,N#Cc1c2c(c(Nc3ccccc3)n3c1nc1ccccc13)CCC2,19.5
9,Cc1c(/C=N/O)c2ccccc2n1C,5.39
10,O=c1cc(N2CCN(c3ccccc3)CC2)[nH]c(=O)n1Cc1ccc(F)cc1,-25.9
11,CCOc1ccc(Cc2nn[nH]n2)cc1,9.6
12,Cc1cccc(C(=O)NNC(=O)CCC(=O)Nc2cccc(Cl)c2C)c1,9.03
13,CC(C)/C=C/C(=O)N1CCC(N2CCC(C(=O)N3CCOCC3)CC2)CC1,11
14,O=C(Nc1c2c(nn1-c1ccccc1)CS(=O)(=O)C2)c1ccco1,-9.21
15,COc1ccccc1N1CCN(C(=O)c2cc(-c3ccccc3)on2)CC1,8.22
16,COc1cc(NC(=O)c2ccc(Cl)cc2)c(Cl)cc1NC(=O)c1cccnc1,1.74
17,COc1ccc(CN2CCN(S(=O)(=O)c3ccc(NC(C)=O)cc3)CC2)cc1.O=C(O)C(=O)O,-29.4
18,NC(=O)CC(NC(=O)c1ccccc1)c1ccc(NC2CCCC2)c([N+](=O)[O-])c1 (stereo not shown),5.39
19,COc1ccccc1NC(=S)NC(NC(=O)CC(C)C)C(Cl)(Cl)Cl (stereo not shown),22.2
20,O=C(CCCC(=O)N(CC(=O)NC1CCCCC1)Cc1ccc2c(c1)OCO2)Nc1ccccn1,-54.3
21,COc1ccc(OCC(=O)Nc2c(C(=O)N(CCN(C)C)Cc3ccco3)oc3ccccc23)cc1,-77

row,Structure (SMILES),"hERG current change (%, negative = inhibition) at 10uM [%]"
1,NC(=O)c1cc([N+](=O)[O-])ccc1N1CCN(Cc2ccccc2)CC1,-41.8
2,CC(C)CCn1c(N2CCC(C(N)=O)CC2)nc2c1c(=O)[nH]c(=O)n2C,11.1
3,Cn1c(C(=O)NCc2ccccn2)cc2c(=O)n3ccccc3nc21,-1.42
4,CCN(CC(=O)Nc1ccc(NC(C)=O)cc1)C(=O)Cc1cccc2ccccc12,4.98
5,O=C(Nc1nc(-c2ccc(F)cc2)cs1)c1cnccn1,-0.514
6,COc1ccc(NC(=O)CN2CCN(Cc3ccccc3)CC2)cc1,-52.8
7,CC(CCc1ccc(O)cc1)NCCc1ccc(O)c(O)c1.Cl (stereo not shown),-13.9
8,CCOc1ccc(C(CC(=O)O)NC(=O)C23CC4CC(CC(C4)C2)C3)cc1OC (stereo not shown),30.2
9,O=C(Nc1ccc(OC(F)F)c(Cl)c1)[C@@H]1CCCN1C(=O)c1cccs1,-74.3
10,CCCCC(C(=O)NC(=O)NCc1ccccc1)N1C(=O)c2ccccc2C1=O (stereo not shown),11
11,CC(=O)c1cccc(NC(=O)C(C)N2CCc3ccccc3C2)c1 (stereo not shown),4.43
12,COCCCNC(=O)Cc1c(C)c2c(cc(C)c3c(C(C)(C)C)coc32)oc1=O,-32.3
13,COc1ccc(N(C(=O)c2ccc3c(c2)OCO3)C2C=CS(=O)(=O)C2)c(OC)c1 (stereo not shown),-22.3
14,C[C@]12CC[C@@H](O)C[C@@H]1CC[C@@H]1[C@@H]2CC[C@]2(C)[C@@H](O)CC[C@@H]12,19.8
15,Cc1ccc2oc(=O)c3cnn(CC(=O)N(CCCN4CCOCC4)Cc4ccco4)c3c2c1,-57.5
16,CCOC(=O)Cc1cc(=O)c2c(=O)n(-c3ccccc3)[nH]c2[nH]1,9.55
17,COC(=O)c1ccc(CO/N=C2\CCCc3nonc32)cc1,-35.1
18,O=C(C[n+]1cccc(NC(=O)c2ccccc2)c1)c1ccc(NC(=O)c2ccccc2)cc1.[Br-],1.37
19,O=C(O)C(=O)O.c1ccc(COc2ccc(OCCN3CCCC3)cc2)cc1,-60.3
20,O=C(CSc1nnc(-c2cccnc2)o1)N1CCCCC1,9.4
21,COCCCNC(=O)CNC(=O)c1nn(-c2ccc(OC)c(Cl)c2)c(=O)c2ccccc12,8.9

row,Structure (SMILES),"hERG current change (%, negative = inhibition) at 10uM [%]"
1,CC(CCc1ccccc1)NC(=O)CNC(=O)c1cccs1 (stereo not shown),-5.72
2,O=c1[nH]c(CN2CCN(c3ccccc3)CC2)nc2ccccc12,1.55
3,Cc1cc(C)cc(-n2nnc(C(=O)NCc3ccco3)c2N)c1,-29.8
4,O=C(C1=C[C@H](c2ccccc2)C[C@H](OCCCCO)O1)N1CCN(Cc2ccc3c(c2)OCO3)CC1,-41.8
5,O=C(CC(Nc1ccccc1)C(=O)O)c1ccccc1 (stereo not shown),11.2
6,Cc1cc(Br)ccc1OCCCCN1CCC(C)CC1.O=C(O)C(=O)O,-67.9
7,CCCN1C2CCCC1CC(NC(=O)c1ccccc1OC)C2 (stereo not shown),-3.42
8,Cc1ccc2c(c1)C(c1ccccc1)N(C(=O)c1cc3ccccc3oc1=O)CC(=O)N2 (stereo not shown),-65.1
9,COc1ccc(CN2CCN(c3ccccc3OC)CC2)cc1OC.O=C(O)C(=O)O,-57.9
10,CCOC(=O)C(NC(=O)CC)(Nc1ccccc1)C(F)(F)F (stereo not shown),21.9
11,CCOC(=O)c1sc2nc(NC(=O)C(C)(C)C)sc2c1C,-11.7
12,CCOC(=O)CSc1ncc(-c2ccc([N+](=O)[O-])cc2)[nH]1,-61
13,O=C(CCC1CCN(Cc2ccccc2Cl)CC1)NC1CC1,-23.2
14,O=C(c1cccc(-c2ccccc2F)c1)N1CC[C@@H](N2CCC(O)CC2)[C@H](O)C1,-17.7
15,O=C(NCc1ccco1)C12CN(Cc3ccccc3)CC1C(c1ccc([N+](=O)[O-])cc1)=NO2 (stereo not shown),-70.8
16,O=C(c1ccc([N+](=O)[O-])cc1)N1CCN(Cc2ccccc2)CC1,-66.4
17,Cc1cc(C)n(-c2cc(N3CCN(C(=O)c4ccc(C(C)(C)C)cc4)CC3)ccc2[N+](=O)[O-])n1,-34.4
18,CCO.Cn1c2c(c(=O)n(C)c1=O)C1(C(=O)Nc3ccccc31)C(C#N)=C(N)O2 (stereo not shown),8.3
19,CCNC(=S)N(CCc1c(C)[nH]c2ccc(F)cc12)Cc1cccnc1,-26.5
20,CCn1c(SCC(=O)Nc2oc(-c3ccccc3)c(-c3ccccc3)c2C#N)nnc1-c1ccco1,-30.8
21,COCCNC(=O)C(c1ccc(C)o1)N(C(=O)c1snc(C(N)=O)c1N)c1cc(C)cc(C)c1 (stereo not shown),-28.5

row,Structure (SMILES),"hERG current change (%, negative = inhibition) at 10uM [%]"
1,CCOC(=O)C(C)CC(C)C(=O)N1CCOCCN(C(=O)C(C)CC(C)C(=O)OCC)CCOCC1 (stereo not shown),-9.48
2,COCCn1c(C(C)C)nc2oc3ccccc3c(=O)c2c1=O,3.05
3,CC1CCN(CCOc2ccccc2-c2ccccc2)CC1.O=C(O)C(=O)O,-58.6
4,COc1ccc(-n2ccc3ccccc32)cc1,13
5,CN1CCN(c2nc(-c3ccncc3)nc3ccccc23)CC1,-67.4
6,CSCC[C@H](NC(=O)OCc1ccccc1)C(=O)O,-2.24
7,CCCC(=O)c1ccc(N2CCN(C(=O)OCC)CC2)c(F)c1,-14.2
8,COc1ccc(Cc2nnc(NC(=O)Nc3ccc(C)cc3)s2)cc1OC,10.2
9,Cc1nn(C(=O)CN2C(=O)c3ccccc3C2=O)c(C)c1Br,5.28
10,Cc1ccc(NC(=O)N2CCCC2C(=O)Nc2ccc(-n3cnnn3)c(C)c2)cc1 (stereo not shown),-18.7
11,Nc1nc(SCC(=O)NCCCO)nc2sc3c(c12)CCC3,-3.17
12,Cc1ccc(S(=O)(=O)N(CC(=O)N2CCC(C)CC2)c2cccc(C)c2)cc1,-55.1
13,Cc1ccc(-c2nc(N(C)C3CCN(C)CC3)c3ccccc3n2)cc1,-24.4
14,Cc1ccc(C(C)C)c(OCC(=O)OCC(=O)c2c(N)n(C)c(=O)n(C)c2=O)c1,3.36
15,O=C(Nc1ccc(-n2cnnn2)cc1)C1CCC1,11.3
16,COc1cccc(NC(=O)c2cnsn2)c1,3.19
17,CCOC(=O)Cn1nnnc1CN(CCc1ccccc1)Cc1cc2cc(CC)ccc2[nH]c1=O,-4.43
18,O=C(Cn1cc(C(=O)C2CC2)c2ccccc21)NCc1ccccc1,3.43
19,O=C(Nc1ccc2[nH]c(=O)[nH]c2c1)C(F)(F)F,14.9
